Whole data set: some 1,800 sequences, median “median log2 fold change of GCK-ALFA target abundance (FLAG IP / Myc IP barcode read proportion)” near 0.14, cut for the lowest 2% near -0.84. Only a selection was taken, and the lowest values are over-represented in it overall.
T1: TRAF2, Q12933
T1 chain: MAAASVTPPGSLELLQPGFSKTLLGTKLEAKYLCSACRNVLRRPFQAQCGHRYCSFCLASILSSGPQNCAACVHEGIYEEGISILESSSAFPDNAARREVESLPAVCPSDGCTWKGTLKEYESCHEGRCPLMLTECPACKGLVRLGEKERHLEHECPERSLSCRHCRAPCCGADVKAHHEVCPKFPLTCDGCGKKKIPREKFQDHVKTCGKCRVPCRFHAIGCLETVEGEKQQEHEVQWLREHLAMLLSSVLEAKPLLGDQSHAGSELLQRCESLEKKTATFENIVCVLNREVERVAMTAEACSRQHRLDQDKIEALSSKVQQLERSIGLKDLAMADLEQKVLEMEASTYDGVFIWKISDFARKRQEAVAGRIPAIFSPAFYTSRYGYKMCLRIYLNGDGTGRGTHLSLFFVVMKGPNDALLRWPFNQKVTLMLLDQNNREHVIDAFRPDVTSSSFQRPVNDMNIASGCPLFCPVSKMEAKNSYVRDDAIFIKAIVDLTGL

B1: traf2_out_20_3_2054 (protein)
chain: EELLKELEEEEKKLRELIEEIEKLVDPETAEELREALERVEKARKEGLEEYLVALSELRRLLLRLAEEARAAGKEEVAALLEEAAEAAQRAMNIVMKIIE
B2: traf2_out_18_117_1796 (protein)
chain: SELEKLQEEFEKTLKEFEEELEEAQRVATKLIEKYPKQLPEEAMDAIVEFGEVKRRVQQLVQEAKAHPNDVEKQKKLVEELKKLLEEMKEIKKKLEEILK
B3: traf2_out_11_155_685 (protein)
chain: EEKQKINNELVDKISEIADKAKAEARAIAAATAAAHPEAAAALAATLEASAGFGLSSFLGRLAATFRALGLADAAAQVEALRAQAQKEMNAAVKEAEEKL
B4: traf2_out_11_169_804 (protein)
chain: EEAEKNREINDFALELNDEAVARLEEAALALAREAGLDPEEVRAIFEAHKGKSLSAVAAALIRHFRERGAEAAAEAVLALYEELKEEINKKMTEKIKELE
B5: traf2_out_18_3_1946 (protein)
chain: SEEERKKYSEKLDEVFDDTGAEILARARALVAEDPRFQPALDAIEAIAARGPRPATMANTLIDALRALGYEEEAAAVEEYYSEKAKEASELIKKYEEAIK
B6: traf2_out_17_178_1710 (protein)
chain: SKAEARATISAATDRMIDLAEAAAAELLAIAEAEGDLSPEELAELRRARRLGSARTTLALMRRAIPKLKSAERVQALLDRFEAEYAALAKEIAAALEKYE
B7: traf2_out_17_178_1731 (protein)
chain: SREEILKKISEKADELLDTNKEAMDELRKIAEKEGVLTPELREKLDAVHRNANLYALEEVFDEVIEKTKSKEEVEKLKEETSKKMRELNKEIQALVEELE
B8: traf2_out_6_156_2382 (protein)
chain: DIEKILEEAKKKIEELIKKLSKAPESKKIRYINEIAGTVYRALQKLRDLGASLEELKEFTEEIKKFVEEQLEKYGLDESTKNLILSSINAVGEVALREAA
B9: traf2_out_20_3_2262 (protein)
chain: DELRAKAEAALAEAEALLAELAPRLPAADAARLQELLDAAKAAFATDLRDALVYLSELRRLALALAEEARAAGDAALAAALEALADAVGRAANYVYKIIE
B10: traf2_out_20_38_2004 (protein)
chain: SEEEEEEKRLEKIIQAANDALDAWEARFAALKAEGKSVEEIAEIAKEEIRRLLTAAGLEEEAEELVAQVDLVLDSPDAERLIARILARAAALVTQKKLQE
B11: traf2_out_20_38_2006 (protein)
chain: SEEEEEEKRLQKIIDAANEELDRWEKEIEELRAEGKSVEEIAEIAKKRIREMLTAAGLEEEAEELIAQVDTVLDSPDAERAIARILARAAALVTQKKLQE
B12: traf2_out_11_131_660 (protein)
chain: MDAVATARSAAERVDALLALAETLSPEERHRLALHALDTIEAVAEYLTSHVSTMTKEEVKEAARILREARDRVLALDPRVAPEAAEVEEAIKKLLEAAEE
B13: traf2_out_12_161_940 (protein)
chain: SSEHFQELSDVANKAFDKAQEIVDRVAEVSPALRPTFLAVARSLTLPVEEARAILDAAIAAHEAELTPEQLAEVRALGDELLAIQKEAQEEIKKIQEKYR
B14: traf2_out_3_89_2294 (protein)
chain: SMEQEKKLEEMRKRMEAYLRGFERSARWVARQMVADGMSLDTIRGVLEAARTALLEVLRESAEEAGLSPEQIEELVEEARERLERIVEEVVEEARREREA
B15: traf2_out_16_171_1431 (protein)
chain: SAEEKEKALKEEIDKERDDIIERMETAVEVTPLISKETGLTVEQIAKGFRSTMDDRIEALKKKYEEAAKTASEEVKKYMKERLEEIEKAKEEALKKILEI
B16: traf2_out_13_95_1115 (protein)
chain: SKELAEKIMEISDKALDQANALLDALEAKIKASGKLAPEVAAALAAAKKSTISTAIHTLKELAKKYPEFKADFEATIAQLEQIRRDAGREVAKLIKEEKE
B17: traf2_out_16_104_1404 (protein)
chain: AEAKQAEFDAIIAELEAIADKLQKIANKLYKLYLKADPETKVKLSDALVKASEARRAALEAAERAREARETGGDLAEARAALAKAKEEAAKVEKEVKELE
B18: traf2_out_17_162_1515 (protein)
chain: SALEEELAKLEKELKKIEKELKELKEKLKDLDKMSKEELTDLLVEASEARRRALELAERLEELKPEIGEERAGKLIAEARKLAEELQKIANKIYKKLEEK
B19: traf2_out_14_149_1232 (protein)
chain: SAEQEKLRAAAEINAEIAAALDEVLALLDAGKVEEAKALLRATIAELRARGAAHGITVSGLFVLEEILALLDTDVEAAKAAAAAARARARNAAEAFREMA
B20: traf2_out_20_3_2202 (protein)
chain: EELEKKLEEELEKAEELLKKAKELADPETAKKLDELIKRLKESRELSYEDRLVELSEIRREVLLLAQQAKAEGNEELAKVLEEAAEAINRAKNLVYKIIE
B21: traf2_out_13_95_1184 (protein)
chain: SEETKKKINEIADDMLEKVEKILTELAEKVKDDPEVKKAVEEIKKTAVTKGIHTAIGELKELAKKYPEYKELINEAIEKIEEIRREAGKKVAEILKEEEE
B22: traf2_out_20_3_2107 (protein)
chain: KELEEELEKELEEAIKLLEEAAKLADEETAKRLEELRKRVEASRELPYTDRLVALSEVRREVLALAQEAEAAGKEELAKVLEEAADELNKAMNLLMKIIE
B23: traf2_out_15_48_1346 (protein)
chain: DIEKEQKIASEIADDSDKLKDKVAKELEELQKKANPEEAAILDELIAAIRSGASLRTVRGLLLQAQPKFSPETAAKLKALAEEIDELIRENSKRYNEVLK
B24: traf2_out_18_117_1795 (protein)
chain: SEREEIIEELEELAERLGKAASELGKAVLDNWEKLTPEEKSEAMDVLADLSAVRRRAQELIHKIKTENIPVEEARKELEELKKEAEAALAAAEAKIARIK
B25: traf2_out_9_108_2595 (protein)
chain: MTEEEKEEETYEKILKLAKDFLERYDVSEELRADMEAAIEQAEKLRKEGEKRTANILIAISTARVAYEIGEEAVKDFLAELKKIDERSYNAAKRMVKLLK
B26: traf2_out_13_95_1087 (protein)
chain: SAETNAKINEIADKMMEKIEAILDKLSEEVADDPELKAEVEAAKELAITRGVNEAIHKLRELSKAHPEYKEKLDKAIDEIEKVKREASKEISKLLKEEKE
B27: traf2_out_6_3_2532 (protein)
chain: SHMSLLKDAKTVLENMGITTIEELKALVKAEVNAIKKLISRKDVDEADLAGARSVVALSRAMVEVAKETLPDFTEEDYEELNKLLEETEKLIKEREEKLK
B28: traf2_out_17_178_1748 (protein)
chain: NEEELKKIINEKNNEIADIAEKLAEEILKLAKEDPSISPETLALIEEARRNGSHNTAVALFLEASKNEETKKKVEELHKKASEEMNKLAKEREEAIEKYK
B29: traf2_out_11_104_639 (protein)
chain: LTREQAREFNDFAMAKEDEARAVAAELAAALEAAGETAAAARVRAALAHPGAGISTFRNLLEDLLPTLSPAAAAQARAAIARLAALQREVSAKLNELEAK

Biological target: T1, TRAF2, Q12933
Assay: median log2 fold change of GCK-ALFA target abundance (FLAG IP / Myc IP barcode read proportion) (log2 ratio); each designed protein is fused to an ALFA-tag nanobody in HEK293 cells to bring the named protein to FLAG-tagged glucokinase (GCK); Myc marks an untargeted standard; higher = target protein stabilised (more abundant)
Details: target protein: 3xFLAG-MCP-GCK-ALFA reporter; HEK293 landing pad (RPLP)
Method in brief: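 The readout is target abundance, the per-binder median log2 ratio of FLAG to Myc barcode read proportions. It came from HEK293 landing-pad cells carrying a recombined ALFA-nanobody-fused binder library, induced with 2 μg mL^−1 doxycycline and transfected with a plasmid for a FLAG-tagged target and a Myc-tagged standard. After 48 h, lysates were immunoprecipitated with anti-FLAG and anti-Myc, and circular RNA barcodes were reverse transcribed, amplified and sequenced. Each barcode needed a proportion of at least 10^−7 in both replicates and each binder at least 3 barcodes per replicate, a pseudocount of 10^−6 was added, and the replicates were pooled.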

Which “median log2 fold change” value does the source give for B1 here?
Its value is 0.588.

B2 was tested. Which “median log2 fold change” value did it give?
The value was 0.186.

How did the “median log2 fold change” value turn out when B3 was run?
The value was 0.177.

Which “median log2 fold change” value does the source give for B4 here?
Its value is 0.243.

How did the “median log2 fold change” value turn out when B5 was run?
Its value is 0.267.

Which “median log2 fold change” value does the source give for B6 here?
Its value is -0.136.

For B7, which “median log2 fold change” value is on record?
Its value is 0.639.

B8 was tested. Which “median log2 fold change” value did it give?
Its value is 0.0808.

For B9, which “median log2 fold change” value is on record?
The value was 0.219.

B10 was tested. Which “median log2 fold change” value did it give?
The value was -1.04.

With B11 as the binder, how does the “median log2 fold change” value read?
Its value is -0.29.

Which “median log2 fold change” value does the source give for B12 here?
Its value is 0.0927.

How did the “median log2 fold change” value turn out when B13 was run?
The value was -1.56.

For B14, which “median log2 fold change” value is on record?
Its value is -0.433.

For B15, which “median log2 fold change” value is on record?
Its value is 0.175.

B16 was tested. Which “median log2 fold change” value did it give?
Its value is -0.178.

For B17, which “median log2 fold change” value is on record?
Its value is 0.341.

For B18, which “median log2 fold change” value is on record?
Its value is 0.222.

For B19, which “median log2 fold change” value is on record?
The value was 0.339.

B20 was tested. Which “median log2 fold change” value did it give?
The value was -0.0195.

With B21 as the binder, how does the “median log2 fold change” value read?
The value was -0.726.

With B22 as the binder, how does the “median log2 fold change” value read?
The value was 0.327.

How did the “median log2 fold change” value turn out when B23 was run?
The value was 0.203.

With B24 as the binder, how does the “median log2 fold change” value read?
The value was 0.171.

B25 was tested. Which “median log2 fold change” value did it give?
Its value is -0.632.

B26 was tested. Which “median log2 fold change” value did it give?
Its value is 0.249.

B27 was tested. Which “median log2 fold change” value did it give?
Its value is -1.3.

Which “median log2 fold change” value does the source give for B28 here?
Its value is 0.486.

With B29 as the binder, how does the “median log2 fold change” value read?
Its value is 0.214.
